Data: PubChem BioAssay (NCI)
Several values for one entry are separate records, joined by “and”; a condition that tells them apart may be missing. Identical values can stand only once. The panel holds about 83,000 compounds, 20% with a hit somewhere; the sample as a whole holds those more often.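 The endpoint reported here, percent growth, reads 100 for growth as untreated, 0 for no net growth and -100 for all cells dead.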 Activity calls are given as the source filed them. How the source made its calls: active means growth percent below 10; inactive means the rest.

Legend:
Test in all cases: NCI-60 one-dose screen, 48 h (100 = growth as untreated, 0 = no growth, -100 = all killed)
Conditions in all cases: 10 µM unless noted
SK-MEL-2 melanoma = tested on: SK-MEL-2 melanoma
EKVX NSCLC = tested on: EKVX NSCLC
SN12C renal = tested on: SN12C renal
UO-31 renal = tested on: UO-31 renal
TK-10 renal = tested on: TK-10 renal
CAKI-1 renal = tested on: CAKI-1 renal
A498 renal = tested on: A498 renal
MOLT-4 leukemia = tested on: MOLT-4 leukemia
CCRF-CEM leukemia = tested on: CCRF-CEM leukemia
ACHN renal = tested on: ACHN renal

SMILES | growth (SK-MEL-2 melanoma) | growth (EKVX NSCLC) | growth (SN12C renal) | growth (UO-31 renal) | growth (TK-10 renal) | growth (CAKI-1 renal) | growth (A498 renal) | growth (MOLT-4 leukemia) | growth (CCRF-CEM leukemia) | growth (ACHN renal)
COC(=O)C(Cc1cn(C(C)=O)c2ccccc12)P(=O)(OC)OC (centres undefined) | 102% (inactive) | 90.6% (inactive) | 97.7% (inactive) | 74.8% (inactive) | 100% (inactive) | 102% (inactive) | 115% (inactive) | 108% (inactive) |  | 
N=C(N=C(N)N)N1CCOCC1 | 111% (inactive) and 99.2% (inactive) | 103% (inactive) and 105% (inactive) | 99.4% (inactive) and 96.7% (inactive) | 83.8% (inactive) and 85% (inactive) | 103% (inactive) and 97.9% (inactive) | 94.8% (inactive) and 103% (inactive) | 91.7% (inactive) and 102% (inactive) | 105% (inactive) and 102% (inactive) | 107% (inactive) and 93.8% (inactive) | 
CCn1c2ccc(N(C)C)cc2c2cc(N(C)C)ccc21 | 104% (inactive) | 88% (inactive) | 104% (inactive) | 94.5% (inactive) | 118% (inactive) | 98.4% (inactive) | 86.2% (inactive) | 96.9% (inactive) |  | 99.9% (inactive)
CSc1nc(N)c(N)c(N)n1 | 104% (inactive) | 105% (inactive) | 99.4% (inactive) | 93% (inactive) | 111% (inactive) | 97.8% (inactive) | 94.5% (inactive) | 83% (inactive) | 64.7% (inactive) | 
CCOC(=O)CN1CCC(C(=O)OCC)CC1 | 111% (inactive) | 127% (inactive) | 99.7% (inactive) | 94.9% (inactive) | 106% (inactive) | 116% (inactive) | 91.5% (inactive) | 106% (inactive) | 89.5% (inactive) | 
CCN(CC)CCNC(=O)c1ccc(NCN2C(=O)NC(c3ccccc3)(c3ccccc3)C2=O)cc1 | 106% (inactive) and 112% (inactive) | 90.6% (inactive) and 95.3% (inactive) | 107% (inactive) and 105% (inactive) | 86.6% (inactive) and 67.1% (inactive) | 115% (inactive) and 114% (inactive) | 90.5% (inactive) and 88.1% (inactive) | 81.1% (inactive) and 205% (inactive) | 102% (inactive) and 108% (inactive) | 101% (inactive) | 
Cc1ccc2cccc([N+](=O)[O-])c2n1 | 104% (inactive) and 111% (inactive) | 114% (inactive) | 98.8% (inactive) and 100% (inactive) | 88.3% (inactive) and 73.6% (inactive) | 109% (inactive) and 111% (inactive) | 96.5% (inactive) and 95.6% (inactive) | 117% (inactive) and 109% (inactive) | 88.5% (inactive) and 89.3% (inactive) | 108% (inactive) and 95.3% (inactive) | 105% (inactive) and 96.9% (inactive)
O=C(O)C(Cc1ccc(OS(=O)(=O)Cc2ccccc2)cc1)NS(=O)(=O)Cc1ccccc1 (centres undefined) | 110% (inactive) and 108% (inactive) | 102% (inactive) and 115% (inactive) | 110% (inactive) and 104% (inactive) | 95.8% (inactive) and 86.1% (inactive) | 101% (inactive) and 110% (inactive) | 90.9% (inactive) and 98.6% (inactive) | 114% (inactive) and 130% (inactive) | 121% (inactive) and 102% (inactive) |  | 105% (inactive) and 101% (inactive)
CC(=O)c1cccc(OC(=O)c2ccccc2)c1 | 88.9% (inactive) | 110% (inactive) | 91.2% (inactive) | 103% (inactive) | 106% (inactive) | 91.1% (inactive) | 107% (inactive) | 84.7% (inactive) | 97.8% (inactive) | 
O=[N+]([O-])c1cccc2ccc(N/N=C/c3ccccc3O)nc12 | 149% (inactive) and 75% (inactive) | 78.8% (inactive) and 82.1% (inactive) | 96.4% (inactive) and 98.5% (inactive) | 26.6% (inactive) and 64.3% (inactive) | 150% (inactive) and 120% (inactive) | 80.3% (inactive) | 92.8% (inactive) and 95% (inactive) | 16.6% (inactive) and 57% (inactive) | 3.42% (active) and 86.9% (inactive) | 
N=c1sc2ccccc2n1CC(=O)O | 95.4% (inactive) | 104% (inactive) | 94.1% (inactive) | 86.4% (inactive) | 96.9% (inactive) | 97.8% (inactive) | 102% (inactive) | 117% (inactive) | 85.8% (inactive) | 
CC(=O)Nc1ccc2oc(=O)ccc2c1 | 101% (inactive) | 94.6% (inactive) | 95.6% (inactive) | 91.3% (inactive) | 111% (inactive) | 88.1% (inactive) | 89.9% (inactive) | 98.6% (inactive) |  | 113% (inactive)
O=S(=O)(O)c1ccc2cc(O)ccc2c1 | 106% (inactive) | 106% (inactive) | 105% (inactive) | 95.1% (inactive) | 99.7% (inactive) | 99.5% (inactive) | 78.8% (inactive) | 103% (inactive) | 109% (inactive) | 
CC1NC(C)c2ccc3ccccc3c2O1 (centres undefined) | 100% (inactive) | 123% (inactive) | 99.1% (inactive) | 69.4% (inactive) | 110% (inactive) | 96.7% (inactive) | 84.8% (inactive) | 105% (inactive) |  | 98.3% (inactive)
N=C(N)N1CCc2ccccc2C1 | 128% (inactive) | 66% (inactive) and 97% (inactive) | 90.8% (inactive) and 99.6% (inactive) | 82.8% (inactive) and 86.8% (inactive) | 106% (inactive) and 110% (inactive) | 74.5% (inactive) and 101% (inactive) | 58.3% (inactive) | 88.3% (inactive) and 106% (inactive) |  | 101% (inactive)
O=C1C2=C(Nc3cc(Cl)ccc3N2)OC1c1c[nH]c2ccc(COc3ccccc3)cc12 (centres undefined) | 86.7% (inactive) | 55% (inactive) | 71.3% (inactive) | 51.2% (inactive) | 71.6% (inactive) | 52.1% (inactive) | 102% (inactive) | 77.3% (inactive) |  | 60% (inactive)
CS(=O)(=O)c1nsc(N)n1 | 96.3% (inactive) | 108% (inactive) | 101% (inactive) | 91.4% (inactive) | 101% (inactive) | 103% (inactive) | 97.4% (inactive) | 103% (inactive) | 106% (inactive) | 107% (inactive)
O=[N+]([O-])c1ccc(NC2CCCCC2)nc1 | 104% (inactive) and 107% (inactive) | 101% (inactive) and 106% (inactive) | 104% (inactive) and 108% (inactive) | 90% (inactive) and 76.3% (inactive) | 103% (inactive) and 101% (inactive) | 96.7% (inactive) and 95.7% (inactive) | 102% (inactive) | 95.2% (inactive) and 106% (inactive) | 103% (inactive) and 96.3% (inactive) | 101% (inactive) and 97.5% (inactive)
CCOC(=N)c1ccc(C(=N)OCC)cc1 | 103% (inactive) | 90.2% (inactive) | 98.4% (inactive) | 95.1% (inactive) | 96.6% (inactive) | 99% (inactive) | 90.6% (inactive) | 111% (inactive) |  | 102% (inactive)
CC(C)(C)OC(=O)NCCc1ccc(N)cc1 | 86.1% (inactive) | 101% (inactive) | 91.8% (inactive) | 72% (inactive) | 92.7% (inactive) | 98.2% (inactive) | 92.5% (inactive) | 92.8% (inactive) | 85.5% (inactive) | 
CN(C)CC(CN(C)C)C(O)c1ccccc1 (centres undefined) | 94.4% (inactive) | 96.1% (inactive) | 103% (inactive) | 96.1% (inactive) | 89.5% (inactive) | 98.2% (inactive) | 109% (inactive) | 106% (inactive) |  | 105% (inactive)
CCCC(=O)OCC(COC(=O)CCC)OC(=O)CCC | 99.2% (inactive) | 93.7% (inactive) | 96.9% (inactive) | 87.3% (inactive) | 99.4% (inactive) | 94.8% (inactive) | 104% (inactive) | 102% (inactive) |  | 108% (inactive)
CCCCOC1NC(=O)NC(=O)C1(F)C(=O)OCC (centres undefined) | 97.8% (inactive) and 101% (inactive) | 74.8% (inactive) | 90.2% (inactive) and 59.9% (inactive) | 55.2% (inactive) and 51.3% (inactive) | 65.5% (inactive) and 71.7% (inactive) | 45.3% (inactive) and 62.3% (inactive) | 78.9% (inactive) and 112% (inactive) | 92% (inactive) and 65.2% (inactive) | 72.6% (inactive) | 
